# Shown are actives, neighbours in structure and some others; about 6.6% of the full set was active somewhere.
# HT1080NT lethal – qHTS for induction of synthetic lethality in tumor cells producing 2HG: qHTS for the HT-1080-NT fibrosarcoma cell line | AID 686970, 2013 | Potency, µM (top dose mostly 46.1 µM), actives largely listed as cytotoxic | HT-1080-NT fibrosarcoma viability, CellTiter-Glo ATP luminescence, 48 h | actives 1.6% (n = 360,000);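 note: NT is the 2HG producing partner of a matched IDH1 knockdown line; nearly all actives have a fitted effect of over 55% in size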
#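 Viability by CellTiter-Glo luminescence after 48 h compound exposure at 37C of HT-1080-NT cells (750/well, RPMI, 5% FBS). % activity scaled between DMSO wells and medium-only wells, then curve-fitted and categorized by curve class.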
# KB-3-1 cytotox – qHTS assay for MDR1-selective chemotherapeutics: Primary screen using the parental adenocarcinoma cell KB-3-1; actives 1.4% (n = 400,000); Potency, µM (titrated, usually from 46.1 µM), actives largely listed as cytotoxic; KB-3-1 viability, CellTiter-Glo ATP luminescence, 72 h; note: nearly all actives have a fitted effect of over 60% in size
#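 72 h, 37 °C compound treatment of KB-3-1 parental cells; CellTiter-Glo added, 10 min, luminescence read. Data corrected against DMSO-only plates and normalized before curve fitting.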
# HT1080 IDH1KD tx – qHTS for induction of synthetic lethality in tumor cells producing 2HG: qHTS for the HT-1080-IDH1KD cell line; HT-1080 IDH1 knockdown viability, ATP luminescence, 48 h; Potency, µM (top dose mostly 46.1 µM), most hits filed as cytotoxic; actives 2% (n = 360,000); AID 686971, 2013
#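 HT-1080-IDH1KD cells (IDH1 knocked down), 750/well in RPMI with 5% FBS, treated with compound 48 h at 37 degrees C. Viability by CellTiter-Glo luminescence, normalised to DMSO and no-cell wells; concentration-response curves classed.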
# HepG2 viability – qHTS for Inhibitors of TGF-b: Cytotox Counterscreen; HepG2 CAGA-GFP viability, ATP luminescence, 18 h; Potency, µM (highest dose often 46.1 µM), hits mostly cytotoxic; actives 0.76% (n = 410,000); AID 588856, 2011
#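 HepG2 CAGA-GFP cells (1000/well, DMEM with 1% FBS) received compound, then TGF-beta at 500 pg/mL final, and were incubated 18 hours at 37 degrees C. Viability was read by CellTiter-Glo luminescence. Media-only wells were set as complete cell-killing and DMSO as no toxicity.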
# KB-V1 cytotox – qHTS assay for MDR1-selective chemotherapeutics: Primary screen using the drug-selected MDR subline cells KB-V1 | KB-V1 MDR cells viability, CellTiter-Glo, 72 h | Potency, µM (doses to about 46.1 µM), actives largely listed as cytotoxic | actives 3.4% (n = 400,000); note: nearly all actives have a fitted effect of over 60% in size
#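 Following 72 h at 37 degrees C with compound, KB-V1 cell viability was read by CellTiter-Glo luminescence, medium being phenol-red-free DMEM plus 10% FBS; concentration-response parameters came from normalized, curve-fitted qHTS data.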
# TGFb inhibitor – qHTS for Inhibitors of TGF-b; Potency, µM (top dose mostly 46.1 µM), usual class: inhibitors; AID 588855, 2011; actives 1.2% (n = 410,000); HepG2 CAGA-GFP TGF-b/SMAD3 reporter, GFP fluorescence, 18 h; TGF-beta stimulated, 500 pg/mL final; note: nearly all actives have a fitted effect of over 65% in size
#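 Using HEPG2 CAGA-GFP reporter cells at 1000 cells/well, we pinned test compounds, stimulated with recombinant TGF-beta (500 pg/mL final) and measured total well GFP after 18 h.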
# A number is an active result; . = inactive; ? = inconclusive; / = no result given; [ ] = another dose, or the depositor's remark. Calls come from the whole dose curve; as a rule, active = well fitted curve in the direction sought with a large enough effect; inconclusive = small, poorly fitted or top-dose-only effect, or another doubt; inactive = no such curve, though single readings can be large; an effect the other way counts as inactive or inconclusive.
SMILES,HT1080NT lethal,KB-3-1 cytotox,HT1080 IDH1KD tx,HepG2 viability,KB-V1 cytotox,TGFb inhibitor
CCCCS(=O)CC(O)COc1ccc(C(C)(C)C)cc1 (stereo not given),.,.,?,.,21µM,.
CC(C)CCN1C(=O)c2ccccc2CC1(C)C(=O)NC1CCC(C)CC1 (stereo not given),/,/,/,.,/,/
CC(CNC(=O)CCc1cn(Cc2ccccc2Cl)c2ccccc12)c1ccccc1 (stereo not given),/,/,/,.,/,?
C=Cc1ccc(Cn2c(=O)n(-c3ccc(C)cc3)c(=O)c3c2c2cc(OC)ccc2n3C)cc1,/,.,/,.,.,.
Cc1ccc(S(=O)(=O)N2CC3(O)CN(C(=O)OC(C)C)N(C(=O)OC(C)C)CC3(OC(=O)Nc3cccs3)C2)cc1 (stereo not given),.,.,.,.,.,13µM
CC(/C=C/c1ccccc1)=N\Nc1nc(C)cc(C)n1,.,.,.,.,?,?
CCOC(=O)c1ccc(-c2ccc(/C=N/NC(=O)c3cncc(Br)c3)o2)cc1,.,.,.,.,.,.
COc1ccc2cc(CCNS(=O)(=O)c3ccc(C)cc3)c(=O)[nH]c2c1,/,.,/,.,.,.
COc1ccc(C(C)=O)cc1CSc1nnc(-c2ccc(Cl)cc2)n1-c1ccccc1,?,?,?,.,15µM,.
COc1ccc(NS(=O)(=O)c2ccc(Cl)c(N)c2)cc1Br,.,.,.,.,.,?
COc1ccc(C(=O)c2cn(Cc3ccccc3F)c3cc4c(cc3c2=O)OCCO4)cc1OC,/,.,/,.,.,?
Cc1ccc(NC(=O)COc2ccccc2CNC(C)(C)CC(C)(C)C)cc1,?,?,?,11µM,?,?
Cc1cc2nc(/N=C(\N)NC(=O)C(C)C)nc(C)c2cc1C,.,14.6µM,.,.,.,.
CC(=O)c1ccc[n+](CC(=O)c2ccc(F)cc2)c1,/,.,/,.,.,.
CCc1nnc(NC(=O)C2CCCN(c3nc(C)cc(C)n3)C2)s1 (stereo not given),.,.,.,.,9.2µM,.
CCCNC(=O)N[C@H]1C=C[C@H](CC(=O)OC)O[C@@H]1CO,.,.,.,/,.,/
O=C(/C=C/c1ccc(O)cc1)c1ccc(NC2=C(N3CCCCC3)C(=O)c3ccccc3C2=O)cc1,.,2.1µM,?,.,?,6.3µM
Cc1ccc(-n2nc3c(N4CCC(C(=O)NC(C)c5ccccc5)CC4)nnc(C)c3c2C)cc1 (stereo not given),/,.,/,11µM,.,8.9µM
Cc1ccc(NC(=O)C(=O)NCC(c2cccnc2)N2CCN(Cc3ccccc3)CC2)cc1F (stereo not given),/,.,/,.,.,.
CCn1c(=N)n(CC(=O)C(C)(C)C)c2ccccc21,7.08µM,.,7.94µM,.,.,?
O=C1CCc2cc(S(=O)(=O)NC(C(=O)Nc3ccc(F)cc3)c3ccccc3)ccc2N1 (stereo not given),/,.,/,.,.,?
Cc1nc(C)c(C(=O)Nc2ccc(Oc3ccccc3)cc2)o1,?,.,.,.,.,.
CSc1nc(-c2ccc(C)cc2)[nH]c1S(=O)(=O)c1ccccc1,.,.,23.1µM,.,.,.
CC(NC(=O)COC(=O)c1ccc(N(C)C)cc1)c1ccccc1 (stereo not given),.,.,18.4µM,.,.,.
O=C1NC2(CCCCC2)C(=O)N1CC(=O)N1CCc2ccccc21,.,.,.,.,.,?
CCOC(=O)C(C)Oc1cccc2c(=O)n(CC(=O)NCc3ccc(F)cc3)ccc12 (stereo not given),?,1.3µM,0.581µM,.,1.3µM,.

# Screening data deposited in PubChem BioAssay by National Center for Advancing Translational Sciences (NCATS).
